Usually AC50 stands for the concentration giving half of the maximal activity seen.

Where “and” joins values, the source holds several entries; their conditions need not be identical. Equal entries are not always repeated. A structure can be active in one record and inactive in another. Calls of active or inactive are those of the source. How the source made its calls: active means hit-call score of the fitted dose curve at least 0.9, where 1 is the maximum; inactive means score below 0.9.

This assay deals with Cellular tumor antigen p53 (Homo sapiens) (UniProt P04637). The experiment in a line: ATG_p53_CIS: Attagene CIS-FACTORIAL HepG2 Assay for human p53 Transcription Factor (AID 2282994). Conditions: HepG2 p53 cis-element reporter, Attagene mRNA; actives raise or lower the signal. The method, then: ATG_CIS is a cell-based, multiplexed-readout assay that uses HepG2, a human liver cell line, with measurements taken at 24 hours after chemical dosing in a 24-well plate.ATG_p53_CIS is one of 52 assay component(s) measured or calculated from the ATG_CIS assay. It is designed to make measurements of mRNA induction, a form of inducible reporter, as detected with fluorescence intensity signals by Reverse transcription polymerase chain reaction (RT-PCR) and Capillary electrophoresis technology.Data from the assay component ATG_p53_CIS was analyzed into 1 assay endpoint. This assay endpoint, ATG_p53_CIS, was analyzed with bidirectional fitting relative to DMSO as the negative control and baseline of activity. Using a type of inducible reporter, measures of mRNA for gain or loss-of-signal activity can be used to understand the reporter gene at the transcription factor-level as they relate to the gene TP53. Furthermore, this assay endpoint can be referred to as a primary readout, because this assay has produced multiple assay endpoints where this one serves a reporter gene function. To generalize the intended target to other relatable targets, this assay endpoint is annotated to the dna binding intended target family, where the subfamily is tumor suppressor.
Cellular tumor antigen p53 (Homo sapiens), sequence (P04637 whole entry, looked up): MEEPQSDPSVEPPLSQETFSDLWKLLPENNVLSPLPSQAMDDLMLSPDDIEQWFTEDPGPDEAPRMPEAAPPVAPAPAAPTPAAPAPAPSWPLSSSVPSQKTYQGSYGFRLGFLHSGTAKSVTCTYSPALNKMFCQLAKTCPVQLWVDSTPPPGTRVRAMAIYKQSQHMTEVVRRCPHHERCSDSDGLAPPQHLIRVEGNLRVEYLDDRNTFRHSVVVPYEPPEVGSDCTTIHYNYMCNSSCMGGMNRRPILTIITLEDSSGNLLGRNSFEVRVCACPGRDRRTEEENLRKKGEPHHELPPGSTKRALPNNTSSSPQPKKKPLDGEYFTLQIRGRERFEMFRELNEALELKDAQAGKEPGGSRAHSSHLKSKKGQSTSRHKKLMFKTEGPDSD
Human liver HepG2 cells are transiently transfected with multiple reporter transcription units (MRTUs) in 6-well plates using FuGene 6 reagent (Roche; 3 ml FuGene/1 mg DNA). The MRTU constructs are regulated by a cis-regulating element (promoter). […] A major difference between the CIS and TRANS system is that in CIS activities of endogenous TFs are measured, whereas the TRANS assay evaluates changes in activities of exogenous, chimeric NR-Gal4 proteins. […] At the end of 24 hour incubation, total RNA was isolated using TriZol reagent (Invitrogen). The isolated RNA is then reverse-transcribed using oligo(dT) primer and Mo-MLV reverse transcriptase (Invitrogen) with DNAse I (Ambion) treatment for 30 min. The one-tenth of the produced cDNA was amplified by PCR using Taq DNA polymerase (Invitrogen) and two reporter sequence-specific primers. The PCR products were fluorescently labeled by primer extension with 6-arboxyfluorescein (6-FAM) 5'-labeled reporter sequence-specific primer (2 min at 95 C, 20 s at 68 C and 10 min at 72 C) and these products were digested with 5U of HpaI (New England Biolabs) for 2h at 37 C. The fragments were purified using Qiaquick PCR columns (Qiagen), analyzed on an ABI 3130xL genetic analyzer (Applied Biosystems) with peak positions identified by using a set of X-rhodamine (ROX)-labeled MapMarker1000 molecular weight standards (BioVentures). The raw capillary electrophoresis data was processed using Attagraph software (Attagene).
For `O=C(O)C(F)(F)C(F)(F)C(F)(F)C(F)(F)C(F)(F)C(F)(F)C(F)(F)C(F)(F)C(F)(F)C(F)(F)C(F)(F)C(F)(F)C(F)(F)F`, the molecule was classed as inactive. On to `C=CC(=O)OCC(F)(F)C(F)(F)C(F)(F)C(F)(F)C(F)(F)C(F)(F)C(F)(F)F`, for which the result was inactive. Same read-out and setting: as for `C=CC/C=C/C/C=C/C/C=C/C`, the entry is “inactive”; as for `O=C(O)C=C(C(F)(F)F)C(F)(F)F`, “inactive”. Turning to `c1ccc(B(c2ccccc2)c2ccccc2)cc1`, the molecule was called inactive.

For the molecule `COC(=O)CCC(F)(F)C(F)(F)C(F)(F)C(F)(F)F`, the result was inactive.

Consider `CCCCCCCCC(F)(F)C(F)(F)C(F)(F)C(F)(F)C(F)(F)C(F)(F)F`, for which the molecule was called inactive. On to `NC(=O)C(F)(F)C(F)(F)C(F)(F)C(F)(F)F`, for which the call was inactive. Turning to `Nc1cc(Cl)c(N)c(Cl)c1`, the molecule was classed as inactive. Same read-out and setting: as for `OCCCC(F)(F)C(F)(F)C(F)(F)F`, the entry is “inactive”. The same measure, in the same setting: as for `OC[C@@H](O)[C@@H](O)[C@H](O)[C@@H](O)CO`, the entry is “inactive”; as for `C#C[C@]1(O)CC[C@H]2[C@@H]3CCc4cc(OC)ccc4[C@H]3CC[C@@]21C`, “inactive”; as for `CCCCCC=O`, “inactive”. For `O=C(OCCOCCOCCOC(=O)c1ccccc1)c1ccccc1`, the outcome was inactive.

Regarding `CCO[Si](CCC(F)(F)C(F)(F)C(F)(F)C(F)(F)C(F)(F)C(F)(F)F)(OCC)OCC`, the molecule was classed as inactive. On the same count and under the same terms, as for `CC(C)=CCCC(C)CCOC(=O)C(C)C` (stereo not given), the entry is “inactive”; as for `CC(C)(C)c1ccc(OC2CCCCC2O)cc1` (stereo not given), “inactive”; as for `c1ccc(-c2ccccc2-c2ccccc2)cc1`, “inactive”. Turning to `CCCCOc1ccc(N)cc1`, the molecule was called inactive.

As to `O=C(CC(=O)C(F)(F)C(F)(F)F)C(F)(F)F`, the AC50 is 112 µM (active) and the molecule was called inactive. Take `CC/C=C\CCOC(=O)c1ccccc1`: the result was inactive. The same measure, in the same setting: as for `FC(F)(F)C(F)(F)CNCC(F)(F)C(F)(F)F`, the entry is “inactive”; as for `Cc1cc(C)cc(O)c1`, “inactive”; as for `CS(C)(=O)=O`, “inactive”. The same measure, in the same setting: as for `CCCCCCOC(=O)c1ccccc1`, the entry is “inactive”; as for `FC(F)(F)C(F)(F)C(F)(F)C(F)(F)C(F)(F)C(F)(F)CC1CO1` (stereo not given), “inactive”; as for `O=C(O)C(F)(OC(F)(F)C(F)(OC(F)(F)C(F)(F)C(F)(F)F)C(F)(F)F)C(F)(F)F` (stereo not given), “inactive”.

Regarding `Nc1ccc(Oc2cccc(Oc3ccc(N)cc3)c2)cc1`, the AC50 was 26.7 µM (active). Same read-out and setting: as for `O=C(O)C(F)(F)C(F)(F)C(F)(F)C(F)(F)C(F)(F)C(F)(F)C(F)(F)C(F)(F)Cl`, the figure is 57.7 µM (active) and 69.5 µM (active). For the molecule `CNC(=S)NC`, the molecule was classed as inactive. Same read-out and setting: as for `Cc1cccc(N(C)C)c1`, the entry is “inactive”; as for `FC(F)(F)C(F)(F)C(F)(F)CI`, “inactive”. Take `C=C(C)C(=O)OCCC(F)(F)C(F)(F)C(F)(F)C(F)(F)C(F)(C(F)(F)F)C(F)(F)F`: the result was inactive. In the case of `O=S(=O)(OCCOC(F)(F)F)C(F)(F)F`, the molecule was called inactive. On the same count and under the same terms, as for `CCCCCCS`, the entry is “inactive”; as for `CC(C)c1ccccc1N`, “inactive”.

Regarding `O=C(O)C(F)(F)C(F)(F)OC(F)(F)F`, the call was inactive. As for `CCc1c(Br)c(Br)c(Br)c(Br)c1Br`, the call was inactive. On the same count and under the same terms, as for `FC(F)(F)C(F)(F)C(F)(F)C(F)(F)C(F)(F)C(F)(F)CCS`, the entry is “inactive”.

Values taken from PubChem BioAssay (EPA / NIEHS).
